Assay outcomes deposited in PubChem BioAssay by National Center for Advancing Translational Sciences (NCATS).
The list is not random: actives were taken first. Their share in the collection is about 2.6%.
AmpC inh det: Promiscuous and Specific Inhibitors of AmpC Beta-Lactamase (assay with detergent). P00811. purified AmpC, nitrocefin hydrolysis with detergent. Potency, µM (top dose mostly 28.7 µM). actives 0.09% (n = 71,000). AID 584, 2007; active = well fitted curve in the direction sought with a large enough effect; inconclusive = small, poorly fitted or top-dose-only effect
Target sequence (P00811 whole entry, looked up): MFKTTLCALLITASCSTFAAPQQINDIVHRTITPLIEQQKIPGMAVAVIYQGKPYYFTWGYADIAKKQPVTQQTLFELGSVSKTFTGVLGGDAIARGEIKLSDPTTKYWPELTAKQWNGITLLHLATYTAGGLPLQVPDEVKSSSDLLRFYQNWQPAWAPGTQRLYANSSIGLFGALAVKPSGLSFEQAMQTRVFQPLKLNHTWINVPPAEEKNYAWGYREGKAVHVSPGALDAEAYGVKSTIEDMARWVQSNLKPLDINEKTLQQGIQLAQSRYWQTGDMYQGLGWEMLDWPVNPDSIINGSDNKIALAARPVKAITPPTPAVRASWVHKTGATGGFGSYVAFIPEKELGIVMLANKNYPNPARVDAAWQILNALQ
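E. coli AmpC (5.3 nM) in 20 mM phosphate pH 7.0 with 0.01% Triton X-100, preincubated 15 min RT with compound; nitrocefin (2 uL of 800 uM stock) hydrolysis followed by 480 nm absorbance every 20 s over 4 min.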
AmpC inh no det: Promiscuous and Specific Inhibitors of AmpC Beta-Lactamase (assay without detergent). P00811. AmpC nitrocefin hydrolysis, absorbance 480 nm, no detergent. Potency, µM (series often up to 28.7 µM). actives 1.8% (n = 71,000). AID 585, 2007
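AmpC in 20 mM phosphate buffer pH 7.0 was preincubated 15 min at room temperature with compounds. Nitrocefin (800 uM stock) was then added and hydrolysis followed at 480 nm every 20 s for 4 min.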
Anthrax LT inh: qHTS Assay for Anthrax Lethal Toxin Internalization | Potency, µM (doses to about 40 µM), actives largely listed as inhibitors | actives 0.67% (n = 70,000) | Cells, anthrax lethal toxin internalization, FRET ratio (460/530); also: nearly all actives have a fitted effect of over 50% in size
Prx2 Sm inh: Schistosoma Mansoni Peroxiredoxins (Prx2). Schistosoma mansoni peroxiredoxin 2 (Prx2). AID 448, 2006. actives 0.07% (n = 65,000). Potency, µM. S. mansoni Prx2 activity coupled to TGR/GSH (TGR is thioredoxin glutathione reductase), NADPH fluorescence loss, qHTS
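Purified S. mansoni TGR and Prx2 in pH 7.4 phosphate buffer with EDTA and Tween-20 were preincubated with compounds for 15 min. Further NADPH/GSH was added, then a 2.5 mM H2O2 aliquot initiated turnover, followed kinetically by NADPH fluorescence.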
Of the large screens only hits and unclear results are named; the others gave an inactive call; [ ] = remark or other dose. Unless noted, calls follow the shape of the full dose curve.

O=C1OC(=O)[C@@H]2[C@@H]1[C@@H]1CC[C@H]2O1	Anthrax LT inh inconclusive
COc1ccc(Cl)cc1NC(=O)CSc1ncnc2c1oc1ccccc12	AmpC inh no det 13µM[single pt active], Anthrax LT inh inconclusive
CCOC(=O)c1c(NC(=O)CSc2nnc(-c3ccccc3)n2CC)sc(C(C)=O)c1C	none (no result: Prx2 Sm inh)
CC(C)CC(C(=O)Nc1ccc2c(c1)OCCO2)N1C(=O)c2ccccc2C1=O (configuration not stated)	none
CCn1cc(C(=O)NCCCN2CC(C)CC(C)C2)c(=O)c2cc(S(=O)(=O)N(C)C)ccc21 (configuration not stated)	AmpC inh no det 3.2µM[single pt active]
Cc1cc(C)n2nc(SCC(=O)Nc3ccc(F)cc3)nc2n1	AmpC inh no det 4µM[single pt active], Prx2 Sm inh inconclusive
O=C(c1ccc(F)cc1)C(CN1CCOCC1)c1ccccc1 (configuration not stated)	Anthrax LT inh 13µM (no result: Prx2 Sm inh)
Cc1ccc([C@@]2(C)CC/C(=N/N=C3\CC[C@](C)(c4ccc(C)c(C)c4)c4cc(C)c(C)cc43)c3cc(C)c(C)cc32)cc1C	none
Cc1nc2ccccc2c2oc(C(=O)NCC3COc4ccccc4O3)cc12 (configuration not stated)	Anthrax LT inh 5µM
COc1ccc(-c2cc(=O)c3c(O)cc(O)cc3o2)cc1	none
c1ccc(-c2nnc(N3CCN(c4ccccn4)CC3)c3ccccc23)cc1	Anthrax LT inh 10µM
Nc1nc(SCC(=O)c2ccc(Oc3ccccc3)cc2)n[nH]1	AmpC inh no det 10µM, Anthrax LT inh inconclusive
CN1/C(=C/C(=O)c2nc(S(C)(=O)=O)ncc2Cl)C(C)(C)c2ccccc21	Anthrax LT inh 13µM
Clc1ccc(/C=C\c2nc(Cl)c(-c3ccc(Cl)cc3)c(Cl)n2)cc1	Anthrax LT inh inconclusive
O=C(Nc1ccc2c(c1)OCO2)C1COc2ccccc2O1 (configuration not stated)	none (no result: Prx2 Sm inh)
O=C1c2ccccc2C(O)N1Cc1ccc2c(c1)OCO2 (configuration not stated)	AmpC inh no det 4µM[single pt active]
Cc1oc(-c2ccc(Cl)cc2)nc1CN1CCC(C(=O)NCCCN2CCCC2=O)CC1	none
Cc1ccc(-n2c(=O)c3sccc3n(CC(=O)NCc3ccco3)c2=O)cc1	none
O=C(Nc1ccc(F)cc1F)N1CCN(C/C=C/c2ccccc2)CC1	AmpC inh no det 4µM[single pt active]
COC(=O)c1ccc(C)c(NC(=O)C2COc3ccccc3O2)c1 (configuration not stated)	none (no result: Anthrax LT inh)
C[N+](C)(C)CCC(=O)c1cccc2ccccc12	Anthrax LT inh 25µM
C/C=C(\C)C(=O)O[C@@H]1C(C)=C2[C@H]([C@@H]1OC(=O)CCCCCCC)[C@@](C)(OC(C)=O)C[C@@H](OC(=O)CCC)[C@@]1(O)[C@H]2OC(=O)[C@]1(C)O	Anthrax LT inh inconclusive
O=C(Cn1ncc2c(=O)oc3ccccc3c21)NCC1COc2ccccc2O1 (configuration not stated)	AmpC inh no det 0.79µM
Oc1ccc(Cl)cc1Cc1cc(Cl)cc(Cc2cc(Cl)ccc2O)c1O	Anthrax LT inh 4µM
FC(F)(F)c1cc(-c2ccco2)nc(NCc2ccco2)n1	Anthrax LT inh inconclusive
COc1cccc(NC(=O)Cn2nnc(C(=O)Nc3ccccc3)c2N)c1	none
Cc1cc(/C=N/n2cnnc2)c(C)n1-c1cccc(Cl)c1	none (no result: Prx2 Sm inh)
CS(=O)(=O)N1CCC(C(=O)N2CCC(Cc3ccccc3)CC2)CC1	AmpC inh det inconclusive, AmpC inh no det 13µM
N[C@H](Cn1oc(=O)[nH]c1=O)C(=O)O	none
COc1ccccc1C(=O)N(Cc1ccco1)C1CCS(=O)(=O)C1 (configuration not stated)	none
COc1cc2c(cc1O)CC[C@@H]1[C@@H]2CC[C@@]2(C)[C@H](O)CC[C@H]12	none
COC(=O)[C@](C)(N)Cc1ccc(O)cc1	none
